ROC1-CUL1 inh: human ROC1-CUL1 E3 ligase inhibition; in vitro K48 di-Ub FRET, acceptor:donor ratio, 45 min; inhibition, % at 10 µM; P62877+Q13616; hit rate 0.6% among 140,000; AID 1347404; in the data active = inhibition above about 25%
Target sequence (P62877 whole entry, looked up): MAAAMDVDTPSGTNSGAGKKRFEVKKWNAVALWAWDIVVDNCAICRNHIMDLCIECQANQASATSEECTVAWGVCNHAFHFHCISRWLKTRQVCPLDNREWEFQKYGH
Target sequence (Q13616 whole entry, looked up): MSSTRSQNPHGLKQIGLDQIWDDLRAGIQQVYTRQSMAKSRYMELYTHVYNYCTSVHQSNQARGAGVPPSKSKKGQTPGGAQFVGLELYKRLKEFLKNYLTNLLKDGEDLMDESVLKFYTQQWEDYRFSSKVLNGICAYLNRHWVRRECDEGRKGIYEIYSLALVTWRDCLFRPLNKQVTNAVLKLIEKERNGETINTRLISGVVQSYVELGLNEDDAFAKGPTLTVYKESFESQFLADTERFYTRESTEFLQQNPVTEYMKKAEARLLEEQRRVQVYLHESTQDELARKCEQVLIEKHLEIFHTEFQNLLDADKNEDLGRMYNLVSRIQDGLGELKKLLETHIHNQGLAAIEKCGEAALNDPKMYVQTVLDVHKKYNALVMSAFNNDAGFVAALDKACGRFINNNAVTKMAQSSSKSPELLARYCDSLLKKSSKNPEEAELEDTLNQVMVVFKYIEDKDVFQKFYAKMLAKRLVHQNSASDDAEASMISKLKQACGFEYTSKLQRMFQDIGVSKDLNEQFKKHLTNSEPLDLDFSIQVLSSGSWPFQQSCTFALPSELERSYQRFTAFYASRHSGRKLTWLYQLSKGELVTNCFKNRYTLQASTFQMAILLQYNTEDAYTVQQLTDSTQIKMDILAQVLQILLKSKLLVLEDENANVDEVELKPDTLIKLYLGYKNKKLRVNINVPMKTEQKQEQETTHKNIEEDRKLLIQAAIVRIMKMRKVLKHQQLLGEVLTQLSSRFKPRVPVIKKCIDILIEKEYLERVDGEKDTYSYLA
Active calls of the source: *. This is one part of a sample in which hits are shown more often than they occur.

SMILES	ROC1-CUL1 inh
COc1cc(Br)c(Br)c(/C=C2\SC(c3ccc(C)cc3)=NC2=O)c1O	93*
CN=C1CC=CC=C(C(=O)/C=C/c2ccc3c(c2)OCO3)C1=O	93*
C/C(=N\NC(=O)C(O)(c1ccccc1)c1ccccc1)c1ccc(NC(=O)c2ccco2)cc1	-1
CNS(=O)(=O)c1cn(CC(=O)N2CCN(c3ccccc3F)CC2)cc1S(=O)(=O)NC	-10
N#C/C(=C\c1ccccc1)S(=O)(=O)c1ccccc1	0
O=C1C2C(c3ccc(Br)cc3)OC3(C(=O)c4ccccc4C3=O)C2C(=O)N1c1cccc([N+](=O)[O-])c1 (configuration not stated)	59*
O=C(O)C1=NN(c2ccccc2)C(=O)/C1=C\c1cccs1	26*
O=C1Oc2c(c(=O)n(Cc3ccccc3)c3ccccc23)C(=O)C1Sc1cc(Cl)c(Cl)cc1Cl (configuration not stated)	-6
CCOc1ccc(NC(=O)COc2ccc3c(=O)c(Oc4ccc5ccccc5c4)coc3c2)cc1	-4
Cc1cc(/C=C2\C(=O)NC(=S)N(c3cccc(F)c3)C2=O)c(C)n1-c1cccnc1	78*
O=C1NC(=S)N(c2cccc(F)c2)C(=O)/C1=C/c1cccn1-c1cccc(C(F)(F)F)c1	7
Cc1ccc(C(=O)c2coc3c2C(=O)C(=O)C(Br)=C3)cc1	96*
C#CCOc1ccc(/C=C2\C(=O)N(c3ccc(S(N)(=O)=O)cc3)N=C2C(F)(F)F)cc1OCC	-1
Cc1cc(C(=O)O)ccc1-n1c(C)ccc1C	99*
O=C(CN1CCc2ccccc21)N1N=C(c2ccc(F)cc2)CC1c1ccc(F)cc1 (configuration not stated)	0
CCOC(=O)c1cccc(-n2c(C)cc(/C=C3\C(=O)NC(=O)N(c4ccc(C)c(C)c4)C3=O)c2C)c1	1
CCCCN1C(=O)C(=O)N(c2ccccc2)C1=S	1
CC(=O)Oc1ccccc1C(=O)Oc1ccccc1	-5
O=C(O)c1cccc2c1-c1ccccc1C2=O	-4
CC(C)(C)c1ccc(CN2CCN(c3ccnc4cc(Cl)ccc34)CC2)cc1	1
O=C1c2ccccc2N(c2ccccc2)C(=O)C1Sc1ccccc1 (configuration not stated)	5
O=C(N1CCCCC1)n1nnc2ccccc21	3
O=C(COC(=O)c1ccc(C(O)c2ccccc2)cc1)c1ccccc1 (configuration not stated)	32*
O=C(C=C1SCCS1)/C=C/c1ccco1	5
COc1cccc(N2C(=O)/C(=C/c3ccc(O)cc3)SC2=S)c1	8
SMILES	ROC1-CUL1 inh
CCOC(=O)COc1cc(Br)c(/C=C2/SC(=O)N(CC)C2=O)cc1OC	-7
COc1cccc(N2C(=O)/C(=C/c3ccc(C(=O)O)cc3)SC2=S)c1	3
COc1ccccc1OCC(=O)c1ccc(C)c(C)c1	3
CCOC(=O)c1cc(-c2ccc(F)cc2)n(CCC(=O)NCc2ccc(C)cc2)c1C	0
COc1cc(CNc2ccc(N3CCCC3)cc2)cc(Cl)c1OC	-8
Cc1ccc(S(=O)(=O)N2CCOCC2)cc1	-7
COC(=O)NN=C(C1CC1)C1CC1	10
O=C(CC(=O)c1ccccc1)Nc1ccc(F)c(Cl)c1	1
O=C1/C(=C/c2cccc(Cl)c2Cl)SC(=S)N1c1cccc(Cl)c1	-9
Cc1ccc(S(=O)(=O)N=NC2CCSCC2)cc1	-1
COc1ccc(-c2occ(C(=O)O)c2C(=O)O)cc1	47*
COc1cccc([C@@H]2Nc3ccc(C(=O)O)cc3[C@@H]3C=CC[C@@H]32)c1OC	-12
CCCN1C(=O)/C(=C\c2cccn2-c2cccc(C(F)(F)F)c2)C(=O)N(c2ccccc2)C1=S	5
CCOc1cc(/C=C2\C(=O)NN(c3ccc(I)cc3)C2=O)ccc1O	0
Cc1cc(C)cc(N2C(=O)NC(=O)/C(=C/c3ccc(-c4cccc(C(=O)O)c4)o3)C2=O)c1	85*
O=C1NN(c2ccc(Cl)cc2)C(=O)/C1=C/c1ccc2c(c1)OCO2	8
CC(=O)CSc1nc(C)nc2sc3c(c12)CCCC3	12
Cc1ccc(-c2cn3c(n2)sc2cc(C(=O)NCCCN4CCCCCC4)ccc23)cc1	39*
CCOc1c(/C=C(\C#N)C(N)=O)c2ccccc2n1CC	3
COc1ccc(-c2nc3c(c(SCC(=O)Nc4ccccc4OC)n2)Cc2cccc(C)c2O3)cc1	3
COc1ccc(C(=O)Nc2ccc3nsnc3c2)cc1OC	-9
C/C=C/Cn1c(=O)c2c(nc3n(CCCC)c(C)cn23)n(C)c1=O	6
NC(N)=N/N=C/CSc1ccccc1	3
Cc1ccc2occ(-c3cc(-c4ccc(F)cc4)nc4c3COc3ccc(F)cc3-4)c(=O)c2c1	0
CCCCN1C(=O)/C(=C\c2cccc(OC)c2O)C(=O)N(CCc2ccccc2)C1=O	4
SMILES	ROC1-CUL1 inh
COc1ccc(N2C(=O)C(=Nc3cc(OC)ccc3OC)C(Cl)C2=O)cc1 (configuration not stated)	2
CC1=NN(c2cc(S(=O)(=O)O)cc(C(=O)O)c2O)C(=O)C1	69*
N#CC(C#N)=NNc1cccc(C#N)c1	4
CCOc1cc(/C=C2\C(=O)N(c3ccccc3)C(=S)N2c2ccc(CC)cc2)c(Br)cc1O	3
Cc1cccc(N2C(=O)/C(=C/c3cccn3-c3cccc(C(F)(F)F)c3)C(=O)NC2=S)c1C	53*
O=C(O)CSc1nnc2c(n1)OC(c1ccc(Cl)cc1)Nc1ccccc1-2 (configuration not stated)	-6
Cc1cc(C)cc(NC(=O)c2sc3nc(-c4cc5ccccc5oc4=O)[nH]c(=O)c3c2C)c1	5
COc1cc(OC)c(/C=N/n2c(-c3ccccc3)n[nH]c2=S)c(OC)c1	-2
O=C(Nc1sc2c(c1C(=O)NCC1CCCO1)CCC2)c1cc(=O)c2cc(Cl)ccc2o1 (configuration not stated)	0
CCCCOC(=O)c1cc(-c2ccc(CC3=NC(=S)NC3=O)o2)ccc1Cl	1
CCOc1cc(C2C(C(=O)c3cc4ccccc4o3)C(=O)C(=O)N2c2nnc(SCc3ccccc3Cl)s2)ccc1O (configuration not stated)	33*
COc1cc(CN2CCN(C(C)=O)CC2)ccc1OCC(O)CN(C)C1CCCCC1 (configuration not stated)	-3
COc1cc(Br)c(Br)c(/C=C2\SC(c3ccccc3)=NC2=O)c1O	2
CC(=O)N1CCCC(Nc2ccccc2)C1 (configuration not stated)	3
O=C(O)Cc1ccccc1Sc1cccc(C(F)(F)F)c1	-1
CC(C)C(NS(=O)(=O)c1cccc(S(=O)(=O)c2ccccc2)c1)C(=O)O (configuration not stated)	3
O=C(Nc1ccc(-c2cccc(F)c2)cc1)C1CCCN(Cc2nccs2)C1 (configuration not stated)	1
O=C1C(Cl)=C(Cl)C(=O)C(CCNc2ncccn2)=C1Cl	98*
O=C1NN(c2ccc(Cl)c(Cl)c2)C(=O)/C1=C/c1ccc(Cl)cc1	78*
COc1ccc(Cl)cc1NC(=O)CN(C)S(=O)(=O)c1ccc(OC)c(OC)c1	-8
CSC1=C(c2ccc(C)s2)C(=NC(C)C)C1	-3
Cn1cc(CN2CCc3onc(-c4ccccc4F)c3C2)c(-c2ccccc2)n1	0

Bioassay records deposited in PubChem by Pan Lab, Icahn School of Medicine at Mount Sinai.
